Reference: PubChem BioAssay (NCATS)
Inconclusive results are not listed. A call without a number means that no potency is given here. Activity calls are given as the source filed them. The call rests on the fitted dose curve; in most records, active means well fitted inhibition curve with a large enough effect; inconclusive means small, poorly fitted or top-dose-only effect; inactive means no such curve, though single readings can be large or run the other way.

Each molecule was assayed against Retinaldehyde dehydrogenase 3 (Homo sapiens) (UniProt P47895) (assay: qHTS for Inhibitors of the Aldehyde Dehydrogenase Family (ALDH1A3) Primary screen (AID 2061315)). Conditions: ALDH inhibition qHTS; series mostly up to 56 µM.

| Structure (SMILES) | Potency |
| --- | --- |
| Cc1ccc2nc3sc(C(=O)N4CCC(C(N)=O)CC4)cc3cc2c1 | inactive |
| COc1ccccc1C(=O)N1CCc2cc(-c3nc(NC(=O)Cc4ccc5c(c4)OCO5)sc3C)ccc21 | inactive |
| O=S(=O)(NC1CCN(S(=O)(=O)c2ccc3c(c2)OCCO3)CC1)c1c(F)cccc1F | inactive |
| O=C1CCc2cc(Cl)c(S(=O)(=O)Nc3ccc(Cl)c(Cl)c3)cc2N1 | inactive |
| Cc1cccc(NC(=O)c2cnn3c(C)cc(C)nc23)c1 | inactive |
| COc1ccc(C2Nc3ccccc3C(=O)N2Cc2ccncc2)cc1COc1c(C)cc(NC(C)=O)cc1C (stereo not given) | inactive |
| NC1(C(=O)NC(CCO)c2ccc(Cl)cc2)CCN(c2ncnc3[nH]ccc23)CC1 (stereo not given) | inactive |
| COc1ccccc1-c1nc2ccccc2s1 | inactive |
| N#CN/C(=N\c1nnc(-c2ccncc2)s1)Nc1ccc(F)c(C(F)(F)F)c1 | inactive |
| O=C(CSc1nnc(-c2cccc(S(=O)(=O)N3CCCC3)c2)n1-c1ccccc1)Nc1ccc(Cl)cc1 | inactive |
| Fc1cc(Nc2nc(-c3ccncc3)nc3ccccc23)ccc1-c1cccc(OC(F)(F)F)c1 | inactive |
| COc1ccc(C2=Nn3c(nnc3-c3cccc(OC)c3OC)SC2)cc1OC | inactive |
| FC(F)(F)c1ccc(CSc2nc3ncc(Br)cc3[nH]2)cc1 | inactive |
| Cc1ccc(CNc2ccc(N3CCN(C(=O)OC(C)(C)C)CC3=O)cc2)cc1 | inactive |
| CC1=C(C(=O)Nc2nc3ccccc3s2)C(c2nn(C)cc2Cl)N=C(Nc2nc3ccccc3o2)N1 (stereo not given) | inactive |
| CCCn1c(-c2ccc(F)cc2)nc2c(NCCN(CC)CC)nc(C)nc21 | inactive |
| C=C(C)C(=O)O[C@H]1[C@H]2C(=C)C(=O)O[C@@H]2C[C@@H](C)[C@@H]2O[C@@H]2C(=O)[C@](C)(O)[C@@H]1OC(=O)C(=C)C | inactive |
| Cc1ccc(C)c(SC2=CS(=O)(=O)c3ccccc32)c1 | inactive |
| CC(C)c1ccccc1-c1ncc(F)c(NCC2CCN(c3cnccn3)C2)n1 (stereo not given) | inactive |
| O=C1CCCC2=C1C(c1[nH]ncc1Cl)N=C(Nc1nc3cc(F)ccc3o1)N2 (stereo not given) | inactive |

| Structure (SMILES) | Potency |
| --- | --- |
| O=[S+]([O-])(Nc1ccc(C2CCNCC2)cc1)c1ccc(NCc2ccc(Cl)cc2O)cc1 | inactive |
| N#Cc1nc(-c2cccc3ccccc23)oc1NC1COC1 | inactive |
| CC1(C)CC[C@]2(C(=O)O)CC[C@]3(C)C(=CCC4[C@@]5(C)C[C@@H](O)[C@H](O)C(C)(C)C5CC[C@]43C)C2C1 (stereo not given in full) | inactive |
| Cc1ccc(-c2nc3ccccc3[nH]2)cc1NC(=O)c1ccc(-c2cccc(Cl)c2)o1 | inactive |
| C[C@@H](NC(c1ccc(F)cc1)c1ccc2cccnc2c1O)c1ccccc1 (stereo not given in full) | inactive |
| O=C1CCCC2=C1C(c1ccncc1Br)N=C(Nc1nc3ccccc3o1)N2 (stereo not given) | inactive |
| Cc1cc(NS(=O)(=O)c2ccc3c(c2)CCC(=O)N3)ccc1Cl | inactive |
| Cc1cc(-c2nc(Nc3ccc(F)c(F)c3)c3ccccc3n2)cc(C)n1 | inactive |
| O=C(OCC#CCSc1nnc(-c2cccc3ccccc23)o1)c1cccc(F)c1 | inactive |
| COc1cccc(S(=O)(=O)N2CCN(S(=O)(=O)c3ccc4c(c3)OCCO4)CC2)c1 | inactive |
| COc1ccc(Cl)cc1C(=O)Nc1nc(-c2ccccc2)cs1 | inactive |
| O=C(Nc1nnc(-c2ccco2)o1)c1ccc(Br)cc1 | inactive |
| c1ccc(OCc2nnc3n2N=C(c2ccccc2)CS3)cc1 | inactive |
| O=[S+]([O-])(c1ccc2c(c1)OCCO2)N1CCN([S+](=O)([O-])c2ccccc2Br)CC1 | inactive |
| Cc1cccc(-c2ccc3ncnc(NCc4cccc(F)c4)c3c2)c1 | inactive |
| O=C(CNC(=O)c1ccc(Cl)cc1Cl)OC(C(=O)Nc1cc(C(F)(F)F)ccc1Cl)c1ccccc1 (stereo not given) | inactive |
| O=C1CCCC2CC(Nc3nc4ccccc4o3)CC(c3ccccc3)C12 (stereo not given) | inactive |
| COc1ccc(-c2nnc3n2N=C(c2ccc(OC)c(OC)c2)CS3)c(OC)c1 | inactive |
| Cc1cc(C)nc(NC(=S)N2CCN(c3ccc([N+](=O)[O-])c4cccnc34)CC2)c1 | inactive |
| CC(=O)Nc1oc(-c2cccc3ccccc23)nc1C#N | inactive |
